Records with an inconclusive call do not appear. Activity calls are given as the source filed them. Unless noted, calls come from the whole dose curve; as a rule, active = well fitted curve in the direction sought with a large enough effect in the repeat runs; inconclusive = weak or mixed curves; inactive = no such curve, though single readings can be large; an effect the other way counts as inactive or inconclusive.
Columns and labels:
[1] = qHTS assay to identify small molecule antagonists of the glucocorticoid receptor (GR) signaling pathway - cell viability counter screen (AID 720693); note: nearly all actives have a fitted effect of over 55% in size
[2] = qHTS assay for identifying genotoxic compounds that show differential cytotoxicity against isogenic chicken DT40 cell lines with known DNA damage response pathways - wild type cell line (AID 743012); note: nearly all actives have a fitted effect of over 60% in size
Method in brief: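 Luminescent ATP viability signal (CellTiter-Glo, 30 min RT) recorded after wild type DT40 cells were incubated with compounds for 40 h at 37 C/5% CO2.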

[3] = qHTS assay for identifying genotoxic compounds that show differential cytotoxicity against isogenic chicken DT40 cell lines with known DNA damage response pathways - Rev3 mutant cell line (AID 743014); note: nearly all actives have a fitted effect of over 55% in size
[4] = qHTS assay for identifying genotoxic compounds that show differential cytotoxicity against isogenic chicken DT40 cell lines with known DNA damage response pathways - Rad54/Ku70 mutant cell line (AID 743015); note: nearly all actives have a fitted effect of over 60% in size
[5] = qHTS assay to identify small molecule antagonists of the androgen receptor (AR) signaling pathway - cell viability counter screen (AID 743033; note: nearly all actives have a fitted effect of over 45% in size)
[6] = biological target: Androgen receptor (Homo sapiens) (UniProt P10275); assay: qHTS assay to identify small molecule antagonists of the androgen receptor (AR) signaling pathway (AID 743035; active = well fitted inhibition curve with a large enough effect in the signal ratio in the repeat runs, not every such curve was filed as active; the % refers to the signal ratio)
Chain of Androgen receptor (Homo sapiens) (P10275 whole entry, looked up): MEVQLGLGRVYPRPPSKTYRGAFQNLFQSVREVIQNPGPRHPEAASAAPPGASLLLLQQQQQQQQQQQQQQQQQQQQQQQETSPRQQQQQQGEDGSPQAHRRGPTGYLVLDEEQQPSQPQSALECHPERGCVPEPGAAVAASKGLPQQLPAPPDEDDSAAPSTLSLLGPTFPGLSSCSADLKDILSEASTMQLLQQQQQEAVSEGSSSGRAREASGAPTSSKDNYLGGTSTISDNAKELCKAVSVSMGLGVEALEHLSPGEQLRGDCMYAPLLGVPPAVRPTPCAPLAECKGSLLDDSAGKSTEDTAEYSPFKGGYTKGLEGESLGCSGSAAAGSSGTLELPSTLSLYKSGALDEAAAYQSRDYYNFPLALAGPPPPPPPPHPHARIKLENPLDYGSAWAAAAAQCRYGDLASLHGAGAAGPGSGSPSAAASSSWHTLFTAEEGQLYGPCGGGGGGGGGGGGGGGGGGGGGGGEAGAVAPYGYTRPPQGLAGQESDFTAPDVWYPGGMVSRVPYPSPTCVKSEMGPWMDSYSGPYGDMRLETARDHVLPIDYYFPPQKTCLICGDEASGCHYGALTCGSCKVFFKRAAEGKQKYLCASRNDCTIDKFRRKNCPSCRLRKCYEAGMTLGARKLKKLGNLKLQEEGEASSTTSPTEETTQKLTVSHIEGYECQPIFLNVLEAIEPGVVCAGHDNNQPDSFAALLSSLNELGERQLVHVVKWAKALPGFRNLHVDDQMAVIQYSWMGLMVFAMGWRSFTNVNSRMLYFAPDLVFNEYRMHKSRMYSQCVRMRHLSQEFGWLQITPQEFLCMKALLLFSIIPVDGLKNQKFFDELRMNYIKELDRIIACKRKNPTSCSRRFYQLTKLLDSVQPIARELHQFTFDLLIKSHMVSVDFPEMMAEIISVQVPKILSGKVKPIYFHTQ
Method in brief: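 Quantitative HTS of the Tox21 10K library used HEK293 AR-UAS-bla cells stimulated with R1881 alongside compound for 16 h at 37C, followed by beta-lactamase FRET detection (LiveBLAzer B/G, 2 h, RT).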

[7] = biological target: Androgen receptor (Homo sapiens) (UniProt P10275); assay: qHTS assay to identify small molecule agonists of the androgen receptor (AR) signaling pathway using the MDA cell line (AID 743040; note: nearly all actives have a fitted effect of over 20% in size)
Method in brief: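 Luciferase agonist assay: 16 h compound exposure at 37C without CO2 in MDA-kb2 AR-luc cells, whose MMTV promoter responds to both AR and GR. Luminescence measured after 30 min room-temperature incubation with ONE-Glo.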

[8] = qHTS assay to identify small molecule antagonists of the androgen receptor (AR) signaling pathway using the MDA cell line - cell viability counter screen (AID 743041; note: nearly all actives have a fitted effect of over 45% in size)
Method in brief: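 Viability read by CellTiter-Fluor fluorescence in the same wells as the antagonist screen, added after 15.5 h of a 16 h, 37C exposure. Human breast carcinoma MDA-kb2 AR-luc cells, compounds co-dosed with agonist R1881.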

[9] = qHTS assay to identify small molecule antagonists of the thyroid receptor (TR) signaling pathway - cell viability counter screen (AID 743064); note: nearly all actives have a fitted effect of over 50% in size
Method in brief: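 Rat GH3 pituitary tumor cells stably expressing two TR response elements driving luciferase were plated, rested 4 h, then dosed with library compounds and T3 (1 nM final). After 23.5 h at 37 °C, CellTiter-Fluor was added for 30 min and fluorescence recorded.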

[10] = qHTS assay to identify small molecule antagonists of the thyroid receptor (TR) signaling pathway (AID 743065); note: nearly all actives have a fitted effect of over 55% in size
Method in brief: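 Antagonism measured as loss of luciferase signal in GH3 cells stably carrying a TRE-luciferase reporter, co-treated with compound and T3 (1 nM final) for 23.5 h at 37 C. Viability was read in the same well by CellTiter-Fluor.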

[11] = tested on: thyroid hormone receptor (rat, GH3 cells); assay: qHTS assay to identify small molecule agonists of the thyroid receptor (TR) signaling pathway (AID 743066; calls by dose curve)
[12] = qHTS assay to identify small molecule antagonists of the estrogen receptor alpha (ER-alpha) signaling pathway - cell viability counter screen (AID 743074; calls by dose curve;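 note: HEK293 cells carrying ER-alpha-UAS-bla reporter stimulated with 17beta-estradiol; nearly all actives have a fitted effect of over 45% in size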)
[13] = biological target: Estrogen receptor (Homo sapiens) (UniProt P03372); assay: qHTS assay to identify small molecule agonists of the estrogen receptor alpha (ER-alpha) signaling pathway (AID 743075; calls by dose curve;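 note: HEK293 GripTite cells with ER-alpha and UAS-driven beta-lactamase reporter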)
Chain of Estrogen receptor (Homo sapiens) (P03372 whole entry, looked up): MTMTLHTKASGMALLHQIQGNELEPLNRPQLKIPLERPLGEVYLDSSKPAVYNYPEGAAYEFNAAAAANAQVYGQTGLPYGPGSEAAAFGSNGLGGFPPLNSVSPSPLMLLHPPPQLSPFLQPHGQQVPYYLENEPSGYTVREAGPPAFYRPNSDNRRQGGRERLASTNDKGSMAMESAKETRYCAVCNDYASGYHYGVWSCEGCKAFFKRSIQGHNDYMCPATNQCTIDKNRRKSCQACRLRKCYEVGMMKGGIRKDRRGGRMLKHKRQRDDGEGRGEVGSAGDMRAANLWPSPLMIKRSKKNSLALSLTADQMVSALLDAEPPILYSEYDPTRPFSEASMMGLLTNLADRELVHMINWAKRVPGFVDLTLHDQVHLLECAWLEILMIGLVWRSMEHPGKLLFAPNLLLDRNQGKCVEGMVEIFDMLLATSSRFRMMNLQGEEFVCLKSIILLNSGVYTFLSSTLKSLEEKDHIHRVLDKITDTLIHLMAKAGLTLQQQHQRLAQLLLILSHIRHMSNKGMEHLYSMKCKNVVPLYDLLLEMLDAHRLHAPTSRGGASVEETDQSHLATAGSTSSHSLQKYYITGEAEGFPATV

[14] = biological target: Estrogen receptor (Homo sapiens) (UniProt P03372); assay: qHTS assay to identify small molecule agonists of the estrogen receptor alpha (ER-alpha) signaling pathway using the BG1 cell line (AID 743079); details: BG1Luc4E2 cells, ERE-luciferase agonist, 22 h; at 70.3 µM (top of the series); note: nearly all actives have a fitted effect of over 20% in size
[15] = qHTS assay to identify small molecule antagonists of the estrogen receptor alpha (ER-alpha) signaling pathway using the BG1 cell line (AID 743080; calls by dose curve;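 note: BG1 cells stimulated with 17beta-estradiol alongside compound; nearly all actives have a fitted effect of over 25% in size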)
Method in brief: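 BG1Luc4E2, endogenous ER-alpha, 4xERE-luc; 5 d charcoal-stripped FBS, phenol red free; 24 h plating; cpd + 17beta-estradiol 21.5 h, 37 C/5% CO2; CellTiter-Fluor viability 30 min, then ONE-Glo luciferase 30 min RT.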

[16] = qHTS assay to identify small molecule antagonists of the estrogen receptor alpha (ER-alpha) signaling pathway using the BG1 cell line - cell viability counter screen (AID 743081);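 note: compound given together with 17beta-estradiol as the ER stimulus; nearly all actives have a fitted effect of over 45% in size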
[17] = biological target: Aromatase (Homo sapiens) (UniProt P11511); assay: qHTS assay to identify aromatase inhibitors (AID 743083); note: nearly all actives have a fitted effect of over 55% in size
Chain of Aromatase (Homo sapiens) (P11511 whole entry, looked up): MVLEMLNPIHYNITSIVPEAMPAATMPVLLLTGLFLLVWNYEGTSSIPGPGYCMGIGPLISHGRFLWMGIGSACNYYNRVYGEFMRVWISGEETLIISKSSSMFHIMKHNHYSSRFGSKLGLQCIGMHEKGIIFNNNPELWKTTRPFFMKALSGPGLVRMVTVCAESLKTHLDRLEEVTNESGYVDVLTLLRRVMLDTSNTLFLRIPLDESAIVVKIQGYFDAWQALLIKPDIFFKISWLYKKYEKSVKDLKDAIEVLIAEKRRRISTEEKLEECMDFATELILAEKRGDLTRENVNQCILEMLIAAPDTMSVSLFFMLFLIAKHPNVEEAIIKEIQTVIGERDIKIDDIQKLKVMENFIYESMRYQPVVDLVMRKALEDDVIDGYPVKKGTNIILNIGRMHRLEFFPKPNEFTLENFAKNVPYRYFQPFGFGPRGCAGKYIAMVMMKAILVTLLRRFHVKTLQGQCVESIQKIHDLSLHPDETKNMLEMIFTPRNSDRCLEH

[18] = qHTS assay to identify aromatase inhibitors - cell viability counter screen (AID 743084)
[19] = biological target: Estrogen receptor (Homo sapiens) (UniProt P03372); assay: qHTS assay to identify small molecule antagonists of the estrogen receptor alpha (ER-alpha) signaling pathway (AID 743069; active = well fitted curve in the direction sought with a large enough effect in the signal ratio in the repeat runs, not every such curve was filed as active; the % refers to the signal ratio)
Method in brief: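 Antagonist mode: compounds in DMSO were co-added with 17beta-estradiol to ER-alpha-bla HEK293 cells (2% charcoal-stripped serum) and left 18 h at 37C. Reporter inhibition was measured as FRET fluorescence after 2 h LiveBLAzer substrate at room temperature.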

[20] = biological target: Androgen receptor (Homo sapiens) (UniProt P10275); assay: qHTS assay to identify small molecule agonists of the androgen receptor (AR) signaling pathway (AID 743036; active = well fitted activation curve with a large enough effect in the signal ratio in the repeat runs, with a control signal flat, not every such curve was filed as active; the % refers to the signal ratio)
Method in brief: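 Quantitative HTS of the Tox21 10K library in HEK293 cells bearing a stably integrated UAS-controlled beta-lactamase reporter. Compound exposure lasted 16 h at 37C. Reporter activity was detected by FRET substrate fluorescence after 2 h at room temperature.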
% is set by controls: 0 for no effect and ±100 for the full control effect.

BrCc1ccc(Br)cc1
inactive: Potency [1] | Potency [2] | Potency [3] | Potency [4] | Potency [5] | Potency [6] | outcome [7] | Potency [8] | Potency [9] | Potency [10] | Potency [11] | Potency [12] | Potency [13] | activation [14] -9.06% | Potency [15] | Potency [16] | Potency [17] | Potency [18]

CCOP(=O)(CN(CCO)CCO)OCC
inactive: Potency [1] | Potency [2] | Potency [3] | Potency [4] | Potency [5] | Potency [8] | Potency [9] | Potency [10] | Potency [11] | Potency [12] | Potency [13] | activation [14] -2.5% | Potency [15] | Potency [16] | Potency [17] | Potency [18]

CC(O)CCl (centres undefined)
inactive: Potency [1] | Potency [2] | Potency [3] | Potency [4] | Potency [5] | Potency [8] | Potency [9] | Potency [10] | Potency [11] | Potency [19] | Potency [12] | Potency [13] | activation [14] 8.02% | Potency [15] | Potency [16] | Potency [17] | Potency [18]

CCC1(c2ccccc2)CCC(=O)NC1=O (centres undefined)
inactive: Potency [1] | Potency [2] | Potency [3] | Potency [4] | Potency [5] | Potency [6] | outcome [20] | outcome [7] | Potency [8] | Potency [9] | Potency [10] | Potency [11] | Potency [19] | Potency [12] | Potency [13] | activation [14] 2.78% | Potency [15] | Potency [17] | Potency [18]

COc1cccc(C=O)c1
inactive: Potency [1] | Potency [2] | Potency [3] | Potency [4] | Potency [5] | Potency [8] | Potency [9] | Potency [10] | Potency [11] | Potency [19] | Potency [12] | Potency [13] | activation [14] -1.53% | Potency [15] | Potency [16] | Potency [17] | Potency [18]

CN(C)CCc1c[nH]c2cccc(OP(=O)(O)O)c12
inactive: Potency [1] | Potency [2] | Potency [3] | Potency [4] | Potency [5] | Potency [8] | Potency [9] | Potency [10] | Potency [11] | Potency [19] | Potency [13] | activation [14] -12.3% | Potency [15] | Potency [16] | Potency [17] | Potency [18]

C/C(=N\NC(=O)Nc1cc(F)cc(F)c1)c1ncccc1C(=O)O
inactive: Potency [1] | Potency [2] | Potency [3] | Potency [4] | Potency [5] | Potency [8] | Potency [9] | Potency [10] | Potency [11] | Potency [12] | Potency [13] | activation [14] -0.0536% | Potency [15] | Potency [16] | Potency [17] | Potency [18]

Source: PubChem BioAssay (Tox21)
